{
  "source": "PubChem BioAssay (Tox21)",
  "note": "Calls of active or inactive are those of the source. Where a call stands in place of a potency, no number is given. The call rests on the fitted dose curve.",
  "data": [
    {"target": "Thyrotropin-releasing hormone receptor (Homo sapiens) (UniProt P34981)", "sequence (P34981 whole entry, looked up)": "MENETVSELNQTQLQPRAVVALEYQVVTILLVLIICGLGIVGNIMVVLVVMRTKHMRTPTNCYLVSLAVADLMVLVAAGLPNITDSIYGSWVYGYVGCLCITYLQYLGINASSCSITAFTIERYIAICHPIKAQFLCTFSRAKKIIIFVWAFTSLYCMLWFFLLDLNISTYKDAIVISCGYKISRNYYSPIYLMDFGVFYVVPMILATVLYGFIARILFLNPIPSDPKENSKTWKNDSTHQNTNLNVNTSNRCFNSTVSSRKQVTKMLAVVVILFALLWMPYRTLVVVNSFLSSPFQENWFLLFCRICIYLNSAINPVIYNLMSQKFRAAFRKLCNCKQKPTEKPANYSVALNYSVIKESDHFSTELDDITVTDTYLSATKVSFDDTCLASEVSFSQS", "experiment": "qHTS assay to identify small molecule agonists of the thyrotropin-releasing hormone receptor (TRHR) signaling pathway (AID 1346891);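 further: HEK293 cells expressing TRHR with calcium dye readout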", "details": "TRHR-HEK293 calcium fluorescence, agonist mode; series mostly up to 57.6 µM", "description": "National Center for Advancing Translational Sciences [NCATS] NIH Chemical Genomics Center [NCGC] U.S. Environmental Protection Agency [EPA] National Institutes of Environmental Health Sciences [NIEHS] National Toxicology Program [NTP] Assay overview: Thyrotropin-releasing hormone (TRH) receptor (TRHR) is a G-protein-coupled receptor which binds the tripeptide thyrotropin releasing hormone. TRHR is found in the brain and, when bound by TRH, acts (through phospholipase C) to increase intracellular inositol trisphosphate. It plays a crucial role in the anterior pituitary where it controls the synthesis and secretion of thyroid stimulating hormone and prolactin. The TRHR-Hek293 assay is a cell-based assay, and it has the potential to screen G protein-coupled receptors. A compound/drug can either activate (agonist) or suppress (antagonist) GPCRs that can be monitored by levels of intracellular calcium. Using this assay, the Tox21 10K compound library was screened to identify potential TRHR agonists.\nAssay Protocol Summary: The TRHR-Hek293 cells were dispensed at 1500cells/4uL/well in 1536-well black-clear bottom plates using a Multidrop dispenser. After the assay plates were incubated at a 37 C/5% CO2 incubator for 18 hours, 4 uL of Dye-Loading Solution was added to each well. The plates were incubated at 37 C for 2 hours. For agonist mode, 23 nL of compounds dissolved in DMSO, positive controls or DMSO only was transferred to the assay plate by a pin tool. The fluorescence intensity in the plates was measured using FDSS 7000EX kinetic plate reader for 3 min at 1 sec intervals. Each test compound was measured at 15 concentrations and in triplicates.", "values": [
      {"smiles": "CCCCC(CC)COC(=O)Cl", "note": "(stereo not given)", "Potency": "inactive"},
      {"smiles": "O=C(Nc1ccc(Br)cc1)c1cc(Br)cc(Br)c1O", "Potency": "inactive"},
      {"smiles": "Nc1cccnc1", "Potency": "inactive"},
      {"smiles": "CCC(C)c1ccc(O)cc1", "note": "(stereo not given)", "Potency": "inactive"},
      {"smiles": "Cc1ccc(OP(=O)(Oc2ccc(C)cc2)Oc2ccc(C)cc2)cc1", "Potency": "inactive"},
      {"smiles": "Nc1ccncc1", "Potency": "inactive"},
      {"smiles": "CC(C)Oc1cc(-n2nc(C(C)(C)C)oc2=O)c(Cl)cc1Cl", "Potency": "inactive"},
      {"smiles": "C=C(C)[C@H]1Cc2c(ccc3c2O[C@@H]2COc4cc(OC)c(OC)cc4[C@@H]2C3=O)O1", "Potency": "inactive"},
      {"smiles": "O=C1C=CC(=O)C=C1", "Potency": "inactive"},
      {"smiles": "Nc1ccc(Cl)cc1N", "Potency": "inactive"},
      {"smiles": "CCOc1cc(Oc2ccc(C(F)(F)F)cc2Cl)ccc1[N+](=O)[O-]", "Potency": "inactive"},
      {"smiles": "Oc1ccc(-c2ccccc2)cc1", "Potency": "inactive"},
      {"smiles": "CC(C)(OOC(C)(C)c1ccccc1)c1ccccc1", "Potency": "inactive"},
      {"smiles": "CCC(CC)Nc1c([N+](=O)[O-])cc(C)c(C)c1[N+](=O)[O-]", "Potency": "inactive"},
      {"smiles": "CCOP(=S)(OCC)O/N=C(\\C#N)c1ccccc1", "Potency": "inactive"},
      {"smiles": "Brc1ccc(Oc2cc(Br)c(Br)cc2Br)c(Br)c1", "Potency": "inactive"},
      {"smiles": "CCCCCCOC(=O)c1ccccc1C(=O)OCCCCCC", "Potency": "inactive"},
      {"smiles": "CC1(C)C(C=C(Cl)Cl)C1C(=O)OC(C#N)c1cccc(Oc2ccccc2)c1", "note": "(stereo not given)", "Potency": "inactive"},
      {"smiles": "Oc1c(Cl)c(Cl)c(Cl)c(Cl)c1Cl", "Potency": "inactive"},
      {"smiles": "NCc1cccnc1", "Potency": "inactive"},
      {"smiles": "CN(C)c1ccc(C(=O)c2ccc(N(C)C)cc2)cc1", "Potency": "inactive"},
      {"smiles": "COC(=O)c1sccc1S(=O)(=O)NC(=O)Nc1nc(C)nc(OC)n1", "Potency": "inactive"},
      {"smiles": "C=CCN(CC=C)C(=O)C(Cl)Cl", "Potency": "inactive"},
      {"smiles": "Cc1cc(Cl)ccc1OCCCC(=O)O", "Potency": "inactive"},
      {"smiles": "Clc1nc(Cl)nc(Cl)n1", "Potency": "inactive"},
      {"smiles": "Oc1cc(Cl)ccc1Cl", "Potency": "inactive"},
      {"smiles": "Nc1ccc(Cl)c(Cl)c1", "Potency": "inactive"},
      {"smiles": "NNC(N)=S", "Potency": "inactive"},
      {"smiles": "c1ccc(-c2cccc(-c3ccccc3)c2)cc1", "Potency": "inactive"},
      {"smiles": "CC(C)C(=O)OCC(C)(C)C(OC(=O)C(C)C)C(C)C", "note": "(stereo not given)", "Potency": "inactive"},
      {"smiles": "CCCCCCCCOC(=O)c1ccccc1C(=O)OCCCCCCCC", "Potency": "inactive"},
      {"smiles": "O=[N+]([O-])c1cccc2ccccc12", "Potency": "inactive"},
      {"smiles": "Cc1ccccc1[N+](=O)[O-]", "Potency": "inactive"},
      {"smiles": "CCCCCCCCCCCOC(=O)c1ccccc1C(=O)OCCCCCCCCCCC", "Potency": "inactive"},
      {"smiles": "CCOC(=O)C(C)OC(=O)c1cc(Oc2ccc(C(F)(F)F)cc2Cl)ccc1[N+](=O)[O-]", "note": "(stereo not given)", "Potency": "inactive"},
      {"smiles": "COc1ccc(C=O)cc1", "Potency": "inactive"},
      {"smiles": "CCC(C)(c1ccc(O)cc1)c1ccc(O)cc1", "Potency": "inactive"},
      {"smiles": "COP(=O)(OC)OC", "Potency": "inactive"},
      {"smiles": "NC(=S)Nc1ccccc1", "Potency": "inactive"},
      {"smiles": "Nc1ccc(-c2ccccc2)cc1", "Potency": "inactive"}
    ]}
  ]
}
